# Results filed as inconclusive are left out. Calls of active or inactive are those of the source.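 Rule for the calls, unless noted: active = RAM network inhibition above 8.4% in each of two replicates, 3 SD over the compound average; inconclusive = above 8.4% inhibition in only one replicate; inactive = 8.4% inhibition or less in each replicate.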
# Experiments:
# [1] = reducers of endogenous Her2 protein level, primary screen, SKBR3 breast tumor cells, AlphaScreen, ATP viability (AID 461;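 active = Her2 level under about 52% in both replicate screens, with viability over 70% of control, limit read from the data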;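 for Her2 level: lower value means less Her2 protein in the cells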;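 for viability: percent of carrier control wells set as 100% viability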); details: 18-24 h, measured here: SKBR3 viability, ATP luminescence, at 10 µM
# [2] = target: Receptor tyrosine-protein kinase erbB-2 (Homo sapiens) (UniProt P04626); assay: as above; details: 18-24 h, at 10 µM, stronger effect = lower value
# [3] = SK-BR-3 cell growth inhibitors, pilot screen, 24 h, human (AID 572;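 active = viability at or below 10% of carrier control in both of two separate runs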;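 note: compound exposure lasted between 18 and 24 h rather than exactly 24 h; 100% = carrier-treated control wells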); details: SK-BR-3 viability, CellTiter-Glo luminescence, at 10 µM, stronger effect = lower value
# [4] = HUVEC growth inhibition – cell-based, human, primary screen (AID 575;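 active = viability at or below 30% in both replicate assays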;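 note: 100% = median of untreated cell wells with 0.1% DMSO on each plate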); details: HUVEC proliferation, CellTiter-Glo luminescence, 72 h; at 10 µM; stronger effect = lower value
# [5] = growth inhibitors of H69AR lung tumor, primary screen, human, duplicate replicates (AID 580;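 active = viability at or under a set limit in both replicates, limit being median viability minus 3 SD, cut at about 48% in these data, passing the limit was not always enough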;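 note: 100% = mean luminescence of untreated wells and 0% = no signal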); details: H69AR lung tumor cells viability, ATP luminescence, 72 h; at 10 µM; stronger effect = lower value
# [6] = reversal of MRP1-mediated doxorubicin resistance, pilot screen, H69AR cells, doxorubicin co-treatment (AID 601;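 active = viability loss from added drug above about 55%, and viability with drug at most 40%, in both replicates, limit read from the data, passing the limit was not always enough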); details: CellTiter-Glo, 72 h, at 10 µM; for differential viability (reversal): stronger effect = higher value
# [7] = 384-well plate pilot, post-Golgi transport modulator project, inhibition of yeast transport mutant growth (AID 636; in the data active = inhibition above about 31%); details: absorbance 615 nm, about 18 h, stronger effect = higher value
# [8] = growth suppression of yeast trafficking mutant, preliminary HTS, modulators of trafficking downstream of Golgi apparatus project, 1536-format plate, OD 615 nm (AID 637; in the data active = inhibition above about 30%); details: yeast transport mutant growth, absorbance 615 nm, 18 h; stronger effect = higher value
# [9] = OD615 S. cerevisiae growth inhibition, permissive medium, pilot counter-assay, permissive growth control for S. cerevisiae lifespan shortening project (AID 705;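 active = growth inhibition above 25% in both replicates, a cutoff set 3 SD above the mean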); details: OD615, 24 h, at 10 µM, stronger effect = higher value
# [10] = Restrictive medium S. cerevisiae growth inhibition, OD615, pilot screen of yeast lifespan reduction project, restrictive growth control (AID 706;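 active = growth inhibition above a set limit, 3 SD over mean compound inhibition, in both replicates, cut at about 43% in these data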;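 note: modified DeaD lifespan yeast strain shifted to restrictive glucose medium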); details: OD615, 48 h, at 10 µM, stronger effect = higher value
# [11] = viability gain of MRP-1-high H69AR cells under doxorubicin, pilot screen, MRP-1 activator project, CellTiter-Glo, duplicate (AID 807;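 active = viability increase at or above a cutoff of the median across tested compounds plus 3 SD, cut at about 8.5% in these data, passing the limit was not always enough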;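 note: compound pretreatment 18-22 h then 72 h combined with doxorubicin; 0% = doxorubicin alone and 100% = vehicle without doxorubicin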); details: H69AR viability with doxorubicin, CellTiter-Glo luminescence; at 10 µM; stronger effect = higher value
# [12] = growth suppression of beta-catenin knockout HCT116, pilot screen, human colon tumor cells (AID 823;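 active = cell viability at or below a set limit in both duplicate runs, the limit being the all-compound median minus 4 SD, cut at about 23% in these data, passing the limit was not always enough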;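 note: 0% = wells killed by 20 µM Hyamine and 100% = untreated DMSO cell wells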); details: CellTiter-Glo, 60 h, at 10 µM, stronger effect = lower value
# [13] = growth suppression of PTEN-deleted HCT116, pilot screen, cell-based, HCT116 clonal line, CellTiter-Glo (AID 824;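 active = viability at or below 27.92% in each of two runs, the all-compound median minus 4 SD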;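 note: 0% = 20 µM Hyamine control and 100% = vehicle cell control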); details: 60 h, at 10 µM, stronger effect = lower value
# [14] = inhibitors of the yeast RAM network, pilot screen, dse1pr::URA3 reporter, 5-FOA selection (AID 869;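 active = inhibition over a set limit, the all-compound mean plus 3 SD, in both replicate runs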;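 note: 0% = DMSO wells with no growth and 100% = 10 µM 1-NA-PP1 with full growth; RAM network block rescues cells from 5-FOA so hits raise OD615 growth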); details: S. cerevisiae dse1pr::URA3 5-FOA growth, OD615, 2 d; at 10 µM; stronger effect = higher value; strain carries analog-sensitive mutant Cbk1 kinase
# [15] = RAM signaling pathway blockade in yeast – S. cerevisiae, Pdr1DBD-CYC8 efflux-inhibited sensitized strain, primary screen (AID 1298);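 note: 0% = DMSO untreated cells without growth and 100% = 10 µM 1-NA-PP1 full growth; higher means more yeast growth rescued from 5-FOA killing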; details: S. cerevisiae cbk1-as DSE1-URA3 strain, 5-FOA growth OD615, 2 d; at 50 µM; stronger effect = higher value
# [16] = H69AR cells + 2 uM doxorubicin, measured here: viability with 2 uM doxorubicin, stronger effect = lower value
# [17] = H69AR cells, compound alone cytotoxicity
# Chain of Receptor tyrosine-protein kinase erbB-2 (Homo sapiens) (P04626 whole entry, looked up): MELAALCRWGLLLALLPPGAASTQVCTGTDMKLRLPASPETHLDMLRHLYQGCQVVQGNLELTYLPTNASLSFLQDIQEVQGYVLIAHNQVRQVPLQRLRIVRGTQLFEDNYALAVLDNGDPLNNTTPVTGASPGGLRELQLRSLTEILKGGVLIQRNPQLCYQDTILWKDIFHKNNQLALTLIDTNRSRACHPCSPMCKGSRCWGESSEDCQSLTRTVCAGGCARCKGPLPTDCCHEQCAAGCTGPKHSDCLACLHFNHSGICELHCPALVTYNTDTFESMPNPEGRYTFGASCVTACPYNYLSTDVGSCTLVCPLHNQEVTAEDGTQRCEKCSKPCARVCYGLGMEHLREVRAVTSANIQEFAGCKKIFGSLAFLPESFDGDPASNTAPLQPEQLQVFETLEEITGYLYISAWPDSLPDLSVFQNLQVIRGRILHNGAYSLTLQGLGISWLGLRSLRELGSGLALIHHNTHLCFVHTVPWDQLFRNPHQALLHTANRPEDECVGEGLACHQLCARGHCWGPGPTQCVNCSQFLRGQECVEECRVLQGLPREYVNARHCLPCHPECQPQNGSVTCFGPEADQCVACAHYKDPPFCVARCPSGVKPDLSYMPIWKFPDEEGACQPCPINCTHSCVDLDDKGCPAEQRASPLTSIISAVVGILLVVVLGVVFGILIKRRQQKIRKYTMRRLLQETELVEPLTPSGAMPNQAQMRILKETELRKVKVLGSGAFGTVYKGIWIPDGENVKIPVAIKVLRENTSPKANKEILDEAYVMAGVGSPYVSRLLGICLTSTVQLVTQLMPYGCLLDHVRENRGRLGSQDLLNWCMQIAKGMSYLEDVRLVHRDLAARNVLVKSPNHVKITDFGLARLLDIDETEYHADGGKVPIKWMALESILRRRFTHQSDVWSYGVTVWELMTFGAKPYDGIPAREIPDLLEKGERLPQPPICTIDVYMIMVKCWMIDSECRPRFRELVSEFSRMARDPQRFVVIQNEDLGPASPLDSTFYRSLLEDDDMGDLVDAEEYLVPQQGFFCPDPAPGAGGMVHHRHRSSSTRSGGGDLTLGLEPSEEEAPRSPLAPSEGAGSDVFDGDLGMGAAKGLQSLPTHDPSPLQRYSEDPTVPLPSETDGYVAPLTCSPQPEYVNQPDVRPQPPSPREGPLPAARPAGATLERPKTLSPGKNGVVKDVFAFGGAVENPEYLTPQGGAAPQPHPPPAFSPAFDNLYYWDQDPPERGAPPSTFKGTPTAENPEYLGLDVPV
SMILES,viability [1] [%],Her2 level [2],viability [3],viability [4],viability [5],differential viability (reversal) ([6]; H69AR cells + 2 uM doxorubicin),"viability [6, 16] [%]","viability [6, 17] [%]",inhibition [7],inhibition [8],growth inhibition [9],growth inhibition [10],viability increase [11],viability [12],viability [13],inhibition [14],RAM network inhibition [15]
CCCN1CCN(CCCNC(=O)Cn2ncc3c4ccccc4n(C)c3c2=O)CC1,99,120% (inactive),99% (inactive),101% (inactive),102% (inactive),5.29% (inactive),96.8,102,0.9% (inactive),5.17% (inactive),4.22% (inactive),-10.6% (inactive),-1.73% (inactive),96.7% (inactive),95.8% (inactive),1.89% (inactive),-0.33% (inactive)
Cc1c(C#N)c2ncnc(-c3ccccc3)c2n1-c1ccccc1,106,101% (inactive),106% (inactive),85.5% (inactive),71.8% (inactive),52.5% (inactive),19.3,71.8,-3.64% (inactive),-4.92% (inactive),-10.9% (inactive),-15.3% (inactive),-5.64% (inactive),91% (inactive),85.9% (inactive),0.395% (inactive),5.06% (inactive)
CCCC(=O)N1CC(=O)Nc2ccc(C)cc2C1c1ccc(F)cc1 (stereo not given),86,101% (inactive),86% (inactive),79.9% (inactive),97.4% (inactive),20.3% (inactive),77.1,97.4,-2% (inactive),0.16% (inactive),-8.09% (inactive),-8.8% (inactive),-3.73% (inactive),82.2% (inactive),84.2% (inactive),1.42% (inactive),2.82% (inactive)
Cc1cccc(C2CC(c3ccc(Cl)cc3)Nc3nc(N)nn32)c1 (stereo not given),91,113% (inactive),91% (inactive),103% (inactive),96.6% (inactive),-10.4% (inactive),107,96.6,0.4% (inactive),-5.25% (inactive),0.43% (inactive),23.9% (inactive),4.33% (inactive),82.1% (inactive),74.9% (inactive),0.01% (inactive),3.62% (inactive)
Cn1c(C(=O)NCCCN2CCCCCC2)cc2c(=O)n(C)c3ccccc3c21,80,92.5% (inactive),80% (inactive),91.2% (inactive),87.2% (inactive),12% (inactive),75.1,87.2,4.36% (inactive),-3% (inactive),-1.14% (inactive),6.89% (inactive),-4.55% (inactive),76.1% (inactive),78.7% (inactive),1.04% (inactive),0% (inactive)
O=C(Nc1nc(-c2ccccn2)cs1)C1CC1,93.5,97.5% (inactive),93.5% (inactive),96.1% (inactive),82% (inactive),-19.5% (inactive),101,82,1.07% (inactive),-3.17% (inactive),0.675% (inactive),1.15% (inactive),0.73% (inactive),67.3% (inactive),70.5% (inactive),0.575% (inactive),0.89% (inactive)
Cn1c(SCC(=O)Nc2ccc(F)cc2)nnc1-c1cccnc1,93,106% (inactive),93% (inactive),96.5% (inactive),104% (inactive),12.8% (inactive),90.8,104,-3.87% (inactive),-2.5% (inactive),-8.06% (inactive),0.86% (inactive),2.18% (inactive),104% (inactive),101% (inactive),0.43% (inactive),4.04% (inactive)
COC(=O)CN(c1ccc(OC)cc1)S(=O)(=O)c1ccc(OC)c(OC)c1,89.5,91% (inactive),89.5% (inactive),96.5% (inactive),88.1% (inactive),2.77% (inactive),85.3,88.1,-0.78% (inactive),-2.3% (inactive),-13.7% (inactive),-17% (inactive),-1.06% (inactive),98.5% (inactive),99.5% (inactive),1.75% (inactive),4.96% (inactive)
Cc1ccc(N=Cc2ccc[nH]2)c(O)c1,96,88.5% (inactive),96% (inactive),76.8% (inactive),81.9% (inactive),-14.5% (inactive),96.4,81.9,-2.56% (inactive),0.5% (inactive),-20.2% (inactive),-5.83% (inactive),-4.28% (inactive),71.8% (inactive),88.4% (inactive),1.36% (inactive),0.26% (inactive)
CCOC(=O)/C=C1\CC(=O)Nc2nonc2N1,112,92.5% (inactive),112% (inactive),109% (inactive),105% (inactive),9.69% (inactive),95.7,105,-1.73% (inactive),0.97% (inactive),0.64% (inactive),9.22% (inactive),-2.08% (inactive),97.5% (inactive),95.3% (inactive),0.615% (inactive),1.93% (inactive)
COC(=O)Cn1ncc2c(C)n(Cc3ccccc3)c(C)c2c1=O,122,112% (inactive),122% (inactive),107% (inactive),96% (inactive),7.04% (inactive),88.9,96,-3.73% (inactive),2% (inactive),-7.07% (inactive),-6.09% (inactive),2.78% (inactive),100% (inactive),96.7% (inactive),0.365% (inactive),2.88% (inactive)
CSc1nc2c(c(=O)n1C)SC(C)C2 (stereo not given),97,92.5% (inactive),97% (inactive),103% (inactive),90.8% (inactive),-4.56% (inactive),95.4,90.8,-5.87% (inactive),-1.67% (inactive),-6.38% (inactive),-10.4% (inactive),-2.62% (inactive),103% (inactive),93.5% (inactive),1.56% (inactive),5.01% (inactive)
Cc1nn(C(=O)c2ccoc2C)c(N)c1-c1ccccc1,101,88.5% (inactive),101% (inactive),85.9% (inactive),92.1% (inactive),12.6% (inactive),79.5,92.1,-6.27% (inactive),-2.33% (inactive),13% (inactive),10.9% (inactive),2.64% (inactive),78.8% (inactive),84.3% (inactive),1.68% (inactive),7.07% (inactive)
C/C=C/Cn1c(SCCCc2ccccc2)nc2c1c(=O)[nH]c(=O)n2C,89.5,72% (inactive),89.5% (inactive),61.2% (inactive),69.6% (inactive),0.835% (inactive),68.8,69.6,1.07% (inactive),3.61% (inactive),-15.3% (inactive),1.29% (inactive),-3.52% (inactive),66.8% (inactive),52.6% (inactive),1.32% (inactive),9.17% (inactive)
CCCSc1nnc(N2C(=O)CC(c3ccsc3)C3=C2CCCC3=O)s1 (stereo not given),92.5,100% (inactive),92.5% (inactive),93.8% (inactive),92.7% (inactive),0.73% (inactive),91.9,92.7,-5.87% (inactive),-4.5% (inactive),-3.18% (inactive),-7.41% (inactive),-0.83% (inactive),99.4% (inactive),89.6% (inactive),0.25% (inactive),7.67% (inactive)
O=C(NCCOC(=O)C1COc2ccccc2O1)C1COc2ccccc2O1 (stereo not given),92.5,95% (inactive),92.5% (inactive),88.5% (inactive),103% (inactive),10.3% (inactive),92.6,103,-6.76% (inactive),-2.79% (inactive),-7.82% (inactive),-1.52% (inactive),0.34% (inactive),102% (inactive),100% (inactive),0.095% (inactive),0.89% (inactive)
CCCc1cc(C(=O)Nc2sc(C)c(C)c2C(=O)OCC)no1,86,79% (inactive),86% (inactive),85.8% (inactive),92.6% (inactive),0.625% (inactive),92,92.6,-1.79% (inactive),1.17% (inactive),-10.7% (inactive),2.83% (inactive),2.07% (inactive),102% (inactive),97.9% (inactive),3.55% (inactive),7.13% (inactive)
Cc1nc2c(-c3ccccc3)c(C)nn2c(C)c1CCC(=O)NCc1ccco1,101,100% (inactive),101% (inactive),88.2% (inactive),90.8% (inactive),14.2% (inactive),76.6,90.8,-0.9% (inactive),-2.5% (inactive),-4.98% (inactive),5.46% (inactive),-3.51% (inactive),98.9% (inactive),101% (inactive),1.4% (inactive),5.36% (inactive)
COc1cc(C(O)c2nc3ccccc3n2C)cc(OC)c1OC (stereo not given),91.5,100% (inactive),91.5% (inactive),99.8% (inactive),103% (inactive),9.33% (inactive),93.2,103,1.95% (inactive),-7.33% (inactive),-7.22% (inactive),-9.59% (inactive),-0.62% (inactive),94.1% (inactive),93.3% (inactive),1.35% (inactive),0.78% (inactive)
C=CCSc1nnc(Cc2c(C)[nH]c3ccccc23)o1,90.5,96% (inactive),90.5% (inactive),84.7% (inactive),92.2% (inactive),6.96% (inactive),85.3,92.2,-3.87% (inactive),-2.5% (inactive),1.6% (inactive),3.4% (inactive),-0.66% (inactive),99.7% (inactive),99.5% (inactive),-0.545% (inactive),1.36% (inactive)

# Source: PubChem BioAssay
